# Results published in PubChem BioAssay AID1423 (NMMLSC, 2008).
# Out of some 220,000 compounds screened, about 750 (0.34%) were called active. Rule as the data show it: active = response below about 60% or above about 140%; inactive = in between. The sample as a whole holds a higher share of actives than the screen did.
# Biological target: Guanine nucleotide-binding protein G(o) subunit alpha (Homo sapiens) (UniProt P09471)
# Assay: compounds changing RGS8 association with Galphao – biochemical, multiplexed bead flow cytometry, primary screen (AID 1423);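 also: Galphao activated as the GDP aluminium fluoride complex binding bead-coupled RGS8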
# Settings: at 10 µM, actives lie on both sides
# Guanine nucleotide-binding protein G(o) subunit alpha (Homo sapiens), sequence (P09471 whole entry, looked up): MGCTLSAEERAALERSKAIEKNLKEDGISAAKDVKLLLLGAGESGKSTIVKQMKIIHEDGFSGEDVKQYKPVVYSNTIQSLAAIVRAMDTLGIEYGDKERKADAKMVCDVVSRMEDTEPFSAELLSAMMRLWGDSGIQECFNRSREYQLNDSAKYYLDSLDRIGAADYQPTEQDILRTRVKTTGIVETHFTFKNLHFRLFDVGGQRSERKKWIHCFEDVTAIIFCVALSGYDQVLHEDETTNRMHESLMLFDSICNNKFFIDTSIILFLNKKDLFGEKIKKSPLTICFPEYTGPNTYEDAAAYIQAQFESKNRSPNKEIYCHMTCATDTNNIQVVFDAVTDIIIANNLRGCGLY
row,Structure (SMILES),response (percent of control binding)
1,Cc1ccc(OCC(O)CN2CCN(CC(O)COc3ccc(C)cc3Cl)CC2)c(Cl)c1 (stereo not drawn),165% [activator] (active)
2,CCOC(=O)NNc1cc(C(F)(F)F)ccn1,133% (inactive)
3,COc1ccc(CNCCCO)cc1OC,108% (inactive)
4,CCCn1cc(SCC(N)=O)c2ccccc21,90.4% (inactive)
5,Clc1ccc2nc(-c3ccccc3)nc(C(Cl)Cl)c2c1,94.2% (inactive)
6,CC[C@H]1OC(=O)[C@H](C)[C@@H](O[C@H]2C[C@@](C)(OC)[C@@H](O)[C@H](C)O2)[C@H](C)[C@@H](O[C@@H]2O[C@H](C)C[C@H](N(C)C)[C@H]2O)[C@](C)(O)C[C@@H](C)[C@@H]2N[C@@H](COCCOC)O[C@H]([C@H]2C)[C@]1(C)O,85.8% (inactive)
7,Nc1ccc(C(=O)OCC(=O)NC2CCCc3ccccc32)cc1[N+](=O)[O-] (stereo not drawn),101% (inactive)
8,O=C(CN1CCOCC1)Nc1c(Cl)cc(Cl)cc1Cl,96% (inactive)
9,Cc1ccc(Cn2ccc(NC(=O)C3C4CCC(C4)C3C(=O)O)n2)cc1 (stereo not drawn),102% (inactive)
10,O=C1C2N=NN(CC(=O)N3N=C(c4cccc5ccccc45)CC3c3ccccc3)C2C(=O)N1c1ccccc1 (stereo not drawn),90.3% (inactive)
11,Nc1nnn(CC(=O)N/N=C/c2ccccc2)n1,99.3% (inactive)
12,O=C(Oc1ccccc1C(=S)N1CCCCC1)c1cc([N+](=O)[O-])cc([N+](=O)[O-])c1,95.2% (inactive)
13,CN1CCN(S(=O)(=O)c2ccc(N3CCN(S(=O)(=O)c4cccs4)CC3)nc2)CC1,100% (inactive)
14,Cn1c(=O)c2c(n(Cc3ccccc3)c1=O)NC(=O)C2CC(=O)N1CCc2ccccc2C1 (stereo not drawn),12.1% (active)
15,Cc1cccc(C)c1NC(=O)Nc1ccccc1-n1ccnc1,101% (inactive)
16,COc1ccc(C2C(C#N)=C(N)N(c3ncn[nH]3)C3=C2C(=O)CCC3)cc1 (stereo not drawn),100% (inactive)
17,CCCn1nnnc1NC(=O)COc1ccc(Cl)cc1C,11.9% (active)
18,O=C(O)/C=C/c1ccc(OCCCF)cc1,98% (inactive)
19,COc1ccccc1C(=O)n1nc(-c2ccccc2)nc1N,101% (inactive)
20,CCN(CC)CCNCC(=O)Nc1ccc(Oc2ccccc2)cc1,99.5% (inactive)
21,Cc1ccc(NC(=O)CNCc2ccccn2)cc1S(=O)(=O)N(C)C,97.7% (inactive)
22,CCOC(=O)C1Sc2[nH]c(=O)sc2C(c2ccc(Cl)cc2)C1C(=O)OCC (stereo not drawn),7.38% (active)
23,COC(=O)c1c(NC(=O)CN2CCN(S(=O)(=O)c3ccccc3[N+](=O)[O-])CC2)sc2c1CCC(C)C2 (stereo not drawn),104% (inactive)
